Measured values as given in PubChem BioAssay.
Where “and” joins values, the source holds several entries; their conditions need not be identical. Equal values may be shown once. For some assays here: Results with a measured potency or affinity are listed apart. Calls of active or inactive are those of the source. Unless noted, the rule behind the calls is not given here.

Assays:
[1] = compounds altering circadian rhythm period length – cell-based, LOPAC library, luminescence reporter (AID 2774); details: circadian reporter cells, at 7 µM, actives lie on both sides;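 note: values are relative to mean of DMSO wells on each plate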
[2] = tested on: Hepatitis C virus NS3 helicase; experiment: blockers of NS3h binding to ssDNA – biochemical, fluorescence polarization, LOPAC1280 library, primary screen (AID 687035; in the data active = inhibition above about 37%); details: Purified HCV NS3 helicase, Cy5-dT15 ssDNA binding fluorescence polarization; stronger effect = higher value; concentration not given here
[3] = compounds altering Cy5-DNA-NS3h complex signal – biochemical, LOPAC1280, artefact control for HCV NS3 helicase inhibitor project (AID 687037); details: Cy5-DNA-NS3h complex fluorescence interference counterscreen
[4] = tested on: Aerobactin synthetase IucA (Klebsiella pneumoniae); experiment: inhibition of K. pneumoniae IucA enzyme – biochemical, Tocris library, absorbance (AID 1345561); details: purified IucA enzyme assay, absorbance (OD) read-out; stronger effect = lower value;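 tested at 8 µM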;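 note: 100% = enzyme without compound and 0% = no enzyme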
[5] = tested on: Aerobactin synthetase IucA (Klebsiella pneumoniae, hypervirulent); experiment: biochemical IucA inhibition screen of LOPAC library by absorbance (AID 1346212); details: IucA enzyme assay, absorbance (OD) readout; stronger effect = lower value;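 tested at 8 µM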;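 note: 100% = no compound wells and 0% = no enzyme wells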
[6] = viability loss with induced miR-34 in A549 – imaging, A549 dox-inducible miR-34, nuclei and caspase counts, primary screen (AID 1347080;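 active = compounds whose cell count with miR-34 switched on is under 0.7 times the count with it off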); details: A549 miR-34 inducible, Hoechst nuclei count, 48 h
[7] = blockers of cellular phospholipid synthesis – cell-based, LOPAC library, screen 4, primary screen (AID 1347384); details: animal cells, phospholipid biosynthesis inhibition screen; at 10 µM
[8] = galactose survival enhancers in mitochondrial complex I cybrids – cell-based, galactose medium, ATP luminescence, primary screen (AID 1645843;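 active = z-score of at least 1.8 in each of two replicates, scored against plate mean and spread of sample wells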;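 note: positive z means more ATP and so rescue of galactose-driven cybrid death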); details: complex I mutant cybrid cells, 72 h, stronger effect = higher value
[9] = MELAS cybrid and Rieske KO viability enhancers – cell-based, MELAS cybrids, Rieske KO mouse fibroblasts, CellTiter-Glo, primary screen (AID 1508586;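 active = mean z-score across replicates of 1.96 or higher in either the MELAS or the Rieske mutant cell line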;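 note: z relative to plate mean and SD of compound and empty wells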); details: low glucose
[10] = P. berghei load reduction in hepatocytes – cell-based, HepG2, luciferase luminescence, HepG2 viability, primary screen (AID 624349; in the data active = parasite load remaining mostly below about 12%, no sharp cut-off; inactive = mostly above about 10%;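 note: 100% = mean of DMSO negative control wells on the same plate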); details: P. berghei liver stage in HepG2, luciferase luminescence, concentration not given here; parasite load remaining: stronger effect = lower value; viability: measured here: HepG2 viability without parasites
[11] = EMT-state selective cytotoxicity in co-culture – imaging, PC-3E GFP, TEM4-18 mCherry, primary screen (AID 1345086;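 active = compounds killing one labelled cell type while sparing the other, by normalised counts and ratio limits, not self-fluorescent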;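 for all read-outs here: cells exposed to compound for 72 h before imaging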;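 for red/green cell ratio (normalised): normalised mesenchymal count divided by normalised epithelial count so high means epithelial killing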); details: PC-3E GFP / TEM4-18 mCherry co-culture, imaging cell counts, at 1 µM; for red/green cell ratio (normalised): actives lie on both sides
[12] = blockers of polyQ-driven CASP3 activation – cell-based (AID 1583); details: polyglutamine-induced caspase-3 activation, cell assay; stronger effect = higher value;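 tested at 10 µM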
[13] = yeast 75Q aggregation reduction – 75Q-TubU reporter (AID 1593); details: Yeast 75Q polyglutamine aggregation reporter
[14] = restoration of touch response, mutant HTT neurons – whole organism, C. elegans mechanosensory neurons, N-terminal huntingtin (AID 1599); details: C. elegans polyQ-huntingtin mechanosensory neurons, stronger effect = higher value
[15] = blockers of cytochrome c efflux from mitochondria – biochemical, purified mitochondria (AID 1603); details: stronger effect = lower value;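 note: mouse liver mitochondria challenged with calcium chloride; signal normalized to the plate average as 100%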
[16] = polyglutamine aggregate formation blockers (AID 1604); details: polyglutamine-induced protein aggregation inhibition assay; stronger effect = higher value; tested at 2.5 µM
[17] = glutamate transport activators, MN-1 cells, MN-1 cell line (AID 1612); details: MN-1 motor neuron cells, stronger effect = higher value;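 note: tested at 1 µM final; 0% = mean of DMSO vehicle wells on each plate; positive means more glutamate uptake than control and negative means less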
[18] = 75Q-TubH aggregate inhibition, S. cerevisiae, yeast (AID 1616); details: S. cerevisiae 75Q-TubH polyglutamine aggregation suppression; stronger effect = higher value
[19] = measured here: relative caspase fold change +Dox/-Dox
[20] = measured here: total cells with miR-34 induction, stronger effect = lower value
[21] = measured here: total cells without miR-34 induction
[22] = stronger effect = lower value, cell number ratio, induced over uninduced
[23] = measured here: epithelial PC-3E GFP cell survival
[24] = measured here: mesenchymal TEM4-18 mCherry cell survival

Question: For CCOC(=O)c1ncn2c1[C@@H]1CCCN1C(=O)c1cc(OC)ccc1-2, which period change [1] is on record?
Answer: Its period change is -0.11 h (inactive).

Question: And the inhibition [2]?
Answer: Its inhibition is 0% (inactive).

Question: What about the fluorescence ratio (interference) [3] of the same compound?
Answer: Its fluorescence ratio (interference) is 1 (inactive).

Question: What about the remaining activity [4] of the same compound?
Answer: The remaining activity was 125% (inactive).

Question: What about the remaining activity [5] of the same compound?
Answer: The remaining activity was 110% (inactive).

Question: What about the fold change ([6]; stronger effect = lower value) of the same compound?
Answer: Its fold change is 1.04 (inactive) and 0.964 (inactive).

Question: And the fold change [6, 19]?
Answer: Its fold change is 0.593 and 0.443.

Question: And the cell count [6, 20]?
Answer: Its cell count is 9220 and 8750.

Question: And the cell count [6, 21]?
Answer: Its cell count is 8880 and 9080.

Question: What about the outcome [7] of the same compound?
Answer: Its outcome is “inactive”.

Question: And the z-score [8]?
Answer: The z-score was 0.505 (inactive) and 0.115 (inactive).

Question: Which period change [1] does the source give for CN1CCC(c2c[nH]c3ccc(O)cc23)CC1 here?
Answer: Its period change is -0.16 h (inactive).

Question: And the inhibition [2]?
Answer: Its inhibition is -2% (inactive).

Question: And the fluorescence ratio (interference) [3]?
Answer: Its fluorescence ratio (interference) is 1 (inactive).

Question: And the remaining activity [4]?
Answer: Its remaining activity is 116% (inactive).

Question: What about the remaining activity [5] of the same compound?
Answer: Its remaining activity is 119% (inactive).

Question: And the fold change ([6]; stronger effect = lower value)?
Answer: The fold change was 1.01 (inactive).

Question: What about the fold change [6, 22] of the same compound?
Answer: Its fold change is 0.949 (inactive) and 0.908 (inactive).

Question: And the fold change [6, 19]?
Answer: Its fold change is 1.73 and 0.894 and 0.857.

Question: What about the cell count [6, 20] of the same compound?
Answer: Its cell count is 10800 and 7640 and 9030.

Question: What about the cell count [6, 21] of the same compound?
Answer: Its cell count is 10700 and 8050 and 9950.

Question: And the outcome [7]?
Answer: The outcome was “inactive”.

Question: And the z-score ([9]; MELAS cybrid survival, CellTiter-Glo 48 h, stronger effect = higher value)?
Answer: Its z-score is -0.212 (inactive).

Question: And the z-score ([9]; Rieske KO mouse fibroblast survival, CellTiter-Glo 72 h)?
Answer: The z-score was -0.062.

Question: What about the z-score [8] of the same compound?
Answer: Its z-score is 0.06 (inactive) and -0.325 (inactive).

Question: Which parasite load remaining [10] does the source give for C[C@]12CC[C@H](OC3OC(O)C(O)C(O)C3O)C=C1CCC1C2CC[C@]2(C)[C@@H](c3ccc(=O)oc3)CC[C@]12O (stereo partly specified) here?
Answer: The parasite load remaining was -0.075% (inactive).

Question: And the viability [10]?
Answer: Its viability is 22.8%.

Question: What about the red/green cell ratio (normalised) ([11]; counts scaled to control wells, 1 = unselective) of the same compound?
Answer: Its red/green cell ratio (normalised) is 0.18 (inactive).

Question: What about the normalised cell number [11, 23] of the same compound?
Answer: Its normalised cell number is 0.18.

Question: What about the normalised cell number [11, 24] of the same compound?
Answer: The normalised cell number was 0.03.

Question: What about the fold change [6, 22] of the same compound?
Answer: Its fold change is 0.742 (inactive).

Question: And the fold change [6, 19]?
Answer: Its fold change is 0.885.

Question: And the cell count [6, 20]?
Answer: The cell count was 150.

Question: What about the cell count [6, 21] of the same compound?
Answer: The cell count was 202.

Question: With O1[As]2O[As]3O[As]1O[As](O2)O3 as the compound, how does the parasite load remaining [10] read?
Answer: Its parasite load remaining is 61.8% (inactive).

Question: And the viability [10]?
Answer: The viability was 103%.

Question: And the red/green cell ratio (normalised) [11]?
Answer: Its red/green cell ratio (normalised) is 0.77 (inactive).

Question: And the normalised cell number [11, 23]?
Answer: The normalised cell number was 1.19.

Question: What about the normalised cell number [11, 24] of the same compound?
Answer: Its normalised cell number is 0.92.

Question: And the fold change ([6]; stronger effect = lower value)?
Answer: The fold change was 0.844 (inactive).

Question: And the fold change [6, 19]?
Answer: The fold change was 2.16.

Question: What about the cell count [6, 20] of the same compound?
Answer: Its cell count is 11700.

Question: What about the cell count [6, 21] of the same compound?
Answer: Its cell count is 13900.

Question: Which results are given for C[C@]12CCC(=O)C=C1CCC1C2CC[C@@]2(C)C1CC[C@@H]2O (stereo partly specified)?
Answer: inhibition [12]: -4.21%; score [13]: -1.11; rescue above control [14]: 4.25; cytochrome c release ratio [15]: 1.03; inhibition of aggregation [16]: -1.96%; glutamate uptake change [17]: 18.8%; aggregation suppression score [18]: -0.43; parasite load remaining [10]: 68.4% (inactive); viability [10]: 110%; red/green cell ratio (normalised) [11]: 1.12 (inactive); normalised cell number [11, 23]: 0.76; normalised cell number [11, 24]: 0.85; fold change ([6]; stronger effect = lower value): 0.943 (inactive); fold change [6, 19]: 2.07; cell count [6, 20]: 10700; cell count [6, 21]: 11300

Question: Which period change [1] does the source give for NCc1cc(=O)[nH]o1 here?
Answer: The period change was -0.1 h (inactive).

Question: What about the inhibition [2] of the same compound?
Answer: Its inhibition is -3% (inactive).

Question: And the fluorescence ratio (interference) [3]?
Answer: The fluorescence ratio (interference) was 1 (inactive).

Question: What about the remaining activity [4] of the same compound?
Answer: The remaining activity was 112% (inactive).

Question: And the remaining activity [5]?
Answer: The remaining activity was 89% (inactive).

Question: What about the fold change ([6]; stronger effect = lower value) of the same compound?
Answer: The fold change was 0.974 (inactive).

Question: And the fold change [6, 22]?
Answer: The fold change was 0.899 (inactive).

Question: And the fold change [6, 19]?
Answer: Its fold change is 1.71 and 1.62.

Question: And the cell count [6, 20]?
Answer: Its cell count is 10400 and 8970.

Question: What about the cell count [6, 21] of the same compound?
Answer: Its cell count is 10700 and 9980.

Question: And the outcome [7]?
Answer: Its outcome is “inactive”.

Question: What about the z-score [8] of the same compound?
Answer: Its z-score is 0.465 (inactive) and -0.045 (inactive).
